# Laboratory results taken from PubChem BioAssay.
# Unmarked numbers belong to inactive results. For some of these results: Measured potencies and affinities stand elsewhere. Calls of active or inactive are those of the source. Unless noted, the rule behind the calls is not given here.
# Legend:
# [1] = antimalarial activity against Dd2 strain (AID 2302;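 active = growth inhibition above 50% at the single 2 µM test dose, taken to imply half-maximal potency below 2 µM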;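 note: 0% = DMSO untreated growth and 100% = chloroquine plus artemisinin killed control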); conditions: P. falciparum Dd2 in RBCs, LDH growth readout, 72 h; at 2 µM; stronger effect = higher value
# [2] = HepG2 cytotoxicity, primary screen, cytotoxicity control for P. falciparum antimalarial project, cell-based, ATP luminescence (AID 2303;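 active = inhibition above 50%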;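 note: 0% = DMSO wells and 100% = digitonin-killed cells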); conditions: HepG2 viability, 24-48 h, at 10 µM, stronger effect = higher value
# [3] = biological target: L-lactate dehydrogenase (Plasmodium falciparum (isolate CDC / Honduras)) (UniProt Q27743); assay: PfLDH activity inhibition – cell lysate, 3D7 strain, counter-screen for P. falciparum growth inhibition project (AID 2304);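 note: 0% = vehicle and 100% = reference inhibitor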; conditions: P. falciparum 3D7 crude extract, LDH APAD/NBT absorbance; at 2 µM; stronger effect = higher value
# Chain of L-lactate dehydrogenase (Plasmodium falciparum (isolate CDC / Honduras)) (Q27743 whole entry, looked up): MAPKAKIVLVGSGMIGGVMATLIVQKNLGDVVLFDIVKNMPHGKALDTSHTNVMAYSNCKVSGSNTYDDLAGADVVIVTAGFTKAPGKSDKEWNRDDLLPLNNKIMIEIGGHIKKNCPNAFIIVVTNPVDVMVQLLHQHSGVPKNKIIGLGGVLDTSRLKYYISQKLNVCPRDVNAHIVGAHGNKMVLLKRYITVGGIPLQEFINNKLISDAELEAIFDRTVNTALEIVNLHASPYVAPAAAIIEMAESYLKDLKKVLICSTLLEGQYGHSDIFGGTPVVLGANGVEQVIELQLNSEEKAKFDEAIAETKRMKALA
# [4] = inhibition of 3D7 malaria parasite growth – strain 3D7 (AID 2306);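 note: 0% = DMSO wells and 100% = chloroquine plus artemisinin control wells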; conditions: P. falciparum 3D7 erythrocytic growth, LDH absorbance, 72 h; at 2 µM; stronger effect = higher value
# [5] = biological target: Calcium-dependent protein kinase 1 (Plasmodium falciparum (isolate 3D7)) (UniProt P62344); assay: PfCDPK1 kinase inhibitors, biochemical, TCAMS library (AID 1159585; cut-off not given, nearly all actives have IC50 up to about 0.98 µM;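 note: inhibitors leave more ATP so luminescence rises with inhibition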); conditions: recombinant PfCDPK1, Kinase-Glo ATP depletion luminescence
# Chain of Calcium-dependent protein kinase 1 (Plasmodium falciparum (isolate 3D7)) (P62344 whole entry, looked up): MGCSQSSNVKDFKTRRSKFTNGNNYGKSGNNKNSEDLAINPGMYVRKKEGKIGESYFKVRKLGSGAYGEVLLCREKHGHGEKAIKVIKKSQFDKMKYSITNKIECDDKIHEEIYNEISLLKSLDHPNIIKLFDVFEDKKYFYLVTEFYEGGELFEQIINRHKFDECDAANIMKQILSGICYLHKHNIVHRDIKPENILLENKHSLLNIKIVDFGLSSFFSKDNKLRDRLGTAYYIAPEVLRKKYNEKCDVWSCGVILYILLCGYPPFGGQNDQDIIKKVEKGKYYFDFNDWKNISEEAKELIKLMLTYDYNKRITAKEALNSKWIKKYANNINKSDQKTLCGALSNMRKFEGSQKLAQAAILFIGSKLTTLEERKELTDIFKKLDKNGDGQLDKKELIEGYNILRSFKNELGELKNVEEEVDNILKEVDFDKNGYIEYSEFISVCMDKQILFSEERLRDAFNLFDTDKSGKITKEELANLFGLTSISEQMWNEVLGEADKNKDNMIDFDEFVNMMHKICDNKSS
# [6] = biological target: Plasmodium falciparum protein kinase 6 (PK6, PF3D7_1337100) (UniProt Q8IDW1); assay: PfPK6 kinase inhibitors, biochemical, TCAMS library (AID 1159586); conditions: recombinant PfPK6, Kinase-Glo ATP depletion luminescence
# Chain of Plasmodium falciparum protein kinase 6 (PK6, PF3D7_1337100) (Q8IDW1 1-305): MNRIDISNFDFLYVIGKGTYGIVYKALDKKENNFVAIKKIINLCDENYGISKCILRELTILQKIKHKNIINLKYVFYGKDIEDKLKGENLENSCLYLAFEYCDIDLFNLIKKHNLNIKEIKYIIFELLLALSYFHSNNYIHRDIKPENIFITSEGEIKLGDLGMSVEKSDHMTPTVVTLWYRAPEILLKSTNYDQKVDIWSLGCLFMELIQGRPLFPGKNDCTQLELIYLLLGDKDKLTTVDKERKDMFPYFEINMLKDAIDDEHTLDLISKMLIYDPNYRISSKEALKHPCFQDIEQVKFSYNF
# [7] = biological target: Protein kinase 7 (PK7), Plasmodium falciparum 3D7 (PF3D7_0213400) (UniProt Q7YTF7); assay: inhibition of Plasmodium PK7 catalytic activity – biochemical, TCAMS antimalarial set, Kinase-Glo luminescence (AID 1159587); conditions: recombinant PfPK7, Kinase-Glo ATP depletion luminescence
# Chain of Protein kinase 7 (PK7), Plasmodium falciparum 3D7 (PF3D7_0213400) (Q7YTF7 1-343): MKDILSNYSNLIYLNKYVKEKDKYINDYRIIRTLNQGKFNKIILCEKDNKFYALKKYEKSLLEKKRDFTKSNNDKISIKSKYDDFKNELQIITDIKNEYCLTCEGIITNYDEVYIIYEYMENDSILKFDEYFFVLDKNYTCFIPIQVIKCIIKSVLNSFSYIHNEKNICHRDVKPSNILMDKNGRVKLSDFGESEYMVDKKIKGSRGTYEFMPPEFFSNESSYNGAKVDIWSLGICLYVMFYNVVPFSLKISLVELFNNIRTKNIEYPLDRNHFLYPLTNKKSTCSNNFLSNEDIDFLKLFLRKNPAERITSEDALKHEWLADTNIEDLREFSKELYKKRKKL
# [8] = biological target: Calcium-dependent protein kinase 4 (Plasmodium falciparum (isolate 3D7)) (UniProt Q8IBS5); assay: PfCDPK4 kinase inhibitors, biochemical, TCAMS library (AID 1159588; cut-off not given, nearly all actives have IC50 up to about 0.91 µM); conditions: recombinant PfCDPK4, Kinase-Glo ATP depletion luminescence
# Chain of Calcium-dependent protein kinase 4 (Plasmodium falciparum (isolate 3D7)) (Q8IBS5 whole entry, looked up): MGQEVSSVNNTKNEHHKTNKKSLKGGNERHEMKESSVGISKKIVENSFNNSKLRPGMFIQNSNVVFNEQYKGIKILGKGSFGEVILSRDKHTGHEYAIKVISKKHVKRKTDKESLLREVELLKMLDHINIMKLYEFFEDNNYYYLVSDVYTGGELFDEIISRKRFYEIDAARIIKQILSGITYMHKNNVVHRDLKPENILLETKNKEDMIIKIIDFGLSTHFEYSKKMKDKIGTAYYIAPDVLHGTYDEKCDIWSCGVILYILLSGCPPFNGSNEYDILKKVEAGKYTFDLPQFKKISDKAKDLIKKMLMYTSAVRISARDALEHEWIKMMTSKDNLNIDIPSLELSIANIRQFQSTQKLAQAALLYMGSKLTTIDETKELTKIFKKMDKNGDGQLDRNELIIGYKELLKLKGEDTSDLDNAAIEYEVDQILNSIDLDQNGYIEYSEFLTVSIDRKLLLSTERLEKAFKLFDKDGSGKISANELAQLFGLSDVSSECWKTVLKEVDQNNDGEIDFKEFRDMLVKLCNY
Structure (SMILES),growth inhibition [1],inhibition [2],inhibition [3],growth inhibition [4],outcome [5],outcome [6],outcome [7],outcome [8]
COc1cc(NC(=O)c2cc3c(C)nn(-c4cccc(C(F)(F)F)c4)c3s2)cc(OC)c1OC,50% (active),0%,3%,101% (active),inactive,inactive,inactive,inactive
Oc1ccc(CCNCCCCCCNCCc2ccc(Cl)c3ccccc23)cc1O,1%,22%,-4%,99% (active),inactive,inactive,inactive,inactive
CCc1sc(-c2cc(Cl)ccc2OC)nc1C(=O)NCCN1CCCCC1,28%,3%,2%,100% (active),inactive,inactive,inactive,inactive
Cc1ccc2[nH]c(C3CCCNC3)c(-c3ccncc3)c2c1 (stereo not drawn),22%,10%,0%,101% (active),inactive,inactive,inactive,inactive
CC(Cc1ccc(OCCN2CCN(c3ccccc3)CC2)cc1)NCC(O)c1cccc(Cl)c1F (stereo not drawn),56% (active),40%,6%,92% (active),inactive,inactive,inactive,inactive
CCc1c[nH]c2c(N3CCCC3=O)cc(C(=O)N[C@@H](Cc3ccccc3)[C@H](O)CNC(C)(C)c3cccc(C(F)(F)F)c3)cc12,99% (active),10%,1%,98% (active),inactive,inactive,inactive,inactive
O=C(Nc1nc2cc(S(=O)(=O)NCc3ccc(Cl)c(Cl)c3)ccc2n1CCCn1ccnc1)c1ccc(Cl)cc1,44%,-12%,4%,101% (active),inactive,inactive,inactive,inactive
CC(=O)Nc1ccc(CN2CCC(NC(=O)c3ccc(-c4cccc(Cl)c4)s3)CC2)cc1,59% (active),34%,3%,97% (active),inactive,inactive,inactive,inactive
O=C(NCc1cccnc1)C(c1cc2ccccc2o1)N1CCN(C(c2ccccc2)c2ccccc2)CC1 (stereo not drawn),81% (active),12%,6%,95% (active),inactive,inactive,inactive,inactive
COc1cc(F)c2nccc([C@@H](O)CN3CC[C@H](NCc4ccc5c(n4)NC(=O)CS5)[C@H](F)C3)c2c1,80% (active),32%,5%,87% (active),inactive,inactive,inactive,inactive
CC(C)N1CCC(N(Cc2ccc(-c3ccc(C(F)(F)F)cc3)cc2)C(=O)Cn2c(CCc3cccc(F)c3F)cc(=O)c3ccccc32)CC1,73% (active),50% (active),-6%,99% (active),inactive,inactive,inactive,inactive
COc1ccc(OCC(O)CN(Cc2ccccc2OC)C(=O)Nc2ccc(Br)cc2)cc1 (stereo not drawn),2%,8%,0%,97% (active),inactive,inactive,inactive,inactive
OCc1ccc(-c2cncc(Nc3ccc(F)c(Cl)c3)c2)cc1,99% (active),2%,-2%,92% (active),inactive,inactive,inactive,inactive
Cc1cc(C(=O)N(Cc2ccc(-c3ccc(CNCCc4ccc(S(C)(=O)=O)cc4)cn3)cc2)C(C)CN(C)C)ccc1[N+](=O)[O-] (stereo not drawn),46%,17%,-1%,99% (active),inactive,inactive,inactive,inactive
O=C(NCCCCN1CCC(c2ccc3c(c2OCc2ccncc2)CCCC3)CC1)c1ccc(NC(=O)c2ccc(Cl)cc2)cc1,99% (active),62% (active),-4%,100% (active),inactive,inactive,inactive,inactive
COc1cc(CCN(C)Cc2ccc(OC)c(OC)c2)ccc1NC(=O)c1cccc2c(=O)c3cccc(F)c3[nH]c12,26%,14%,0%,102% (active),inactive,inactive,inactive,inactive
O=C(CCCc1ccccc1)Nc1cccc(N2CCC(N3CCN(c4ccccc4O)CC3)CC2)c1,41%,31%,-1%,98% (active),inactive,inactive,inactive,inactive
COc1cc(Nc2ccnc3cc(-c4nccs4)ccc23)ccc1OCCCc1nc2ccccc2[nH]1,68% (active),100% (active),5%,100% (active),inactive,inactive,inactive,inactive
CNCCNCc1ccc(-c2cccc(-c3nc4ccc(F)cc4[nH]3)c2)cc1,1%,10%,-1%,93% (active),inactive,inactive,inactive,inactive
Cc1cc(NC(=O)Nc2ccc(C(C)(C)C)cc2)c2ccccc2n1,57% (active),-3%,5%,101% (active),inactive,inactive,inactive,inactive
Cc1cc(N2CCC(NS(=O)(=O)c3ccccc3)CC2)nc(Nc2cccc(C#N)c2)n1,29%,52% (active),3%,93% (active),inactive,inactive,inactive,inactive

Structure (SMILES),growth inhibition [1],inhibition [2],inhibition [3],growth inhibition [4],outcome [5],outcome [6],outcome [7],outcome [8]
Nc1nc(N)c2c(ccc3c2ccn3Cc2cccc3ccccc23)n1,95% (active),65% (active),-3%,99% (active),inactive,inactive,inactive,inactive
CC1(C)N=C(N)N=C(N)N1OCCc1ccc2ccccc2c1,95% (active),65% (active),3%,96% (active),inactive,inactive,inactive,inactive
CCCc1c(C(=O)OCC)c2cc(O)ccc2n1-c1ccc(OC)cc1,99% (active),-2%,0%,100% (active),inactive,inactive,inactive,inactive
COc1cc2nccc(Nc3ccc(OCc4ccccc4)cc3)c2cc1OC,99% (active),35%,1%,101% (active),inactive,inactive,inactive,inactive
COc1cc(NCCCNCc2cn(S(=O)(=O)c3ccccc3)c3ccccc23)nc2ccccc12,77% (active),36%,4%,101% (active),inactive,inactive,inactive,inactive
CC1(C)CCCN(Cc2c(O)ccc3c(=O)c(-c4nc5ccccc5s4)c(N)oc23)C1,100% (active),20%,-1%,101% (active),inactive,inactive,inactive,inactive
COc1ccc(Cn2c(Nc3cccc(C(F)(F)F)c3)nc3ccc(C(=O)NCCN4CCCC4)cc32)cc1Cl,6%,14%,2%,100% (active),inactive,inactive,inactive,inactive
CCn1cc2c3c(cc(C(=O)N[C@@H](Cc4ccccc4)[C@H](O)CNCc4cccc(OC)c4)cc31)N(C)S(=O)(=O)CC2,97% (active),-12%,0%,99% (active),inactive,inactive,inactive,inactive
CC(C)NCc1ccc(-c2ccc(NS(=O)(=O)c3cccc4cccnc34)cc2)cc1,45%,27%,-4%,90% (active),inactive,inactive,inactive,inactive
CC(O)C1CCCCN1C(=O)c1cccc(-c2cccc(-c3nc4ccc(F)cc4[nH]3)c2)c1 (stereo not drawn),99% (active),42%,-2%,101% (active),inactive,inactive,inactive,inactive
O=C(Nc1ccc(Cl)c(-c2nc3ccccc3[nH]2)c1)c1ccc(-c2ccc(Cl)cc2)o1,22%,16%,0%,89% (active),inactive,inactive,inactive,inactive
Cc1ccc2[nH]cc(/C=C/C(=O)NC3CCC(CCN4CCc5ccc(C#N)cc5CC4)CC3)c2c1 (stereo not drawn),49%,11%,-4%,93% (active),inactive,inactive,inactive,inactive
Cc1ccc(C(=O)Nc2cccc(CN3CCCN(Cc4ccc(O)cc4)CC3)c2)s1,23%,17%,-4%,90% (active),inactive,inactive,inactive,inactive
CC(C)CN1CCCN(Cc2cccc(NC(=O)c3ccc(-c4ccccc4)cc3)c2)CC1,24%,30%,1%,99% (active),inactive,inactive,inactive,inactive
CCc1ccc(-n2cc(C(=O)c3cc(Br)ccc3O)cc(C#N)c2=O)cc1,30%,9%,-2%,97% (active),inactive,inactive,inactive,inactive
CN(C)c1ccc2c(c1)Sc1cc(N(C)C)ccc1N2C(=O)c1cccc(C(=O)O)c1,73% (active),8%,-3%,99% (active),inactive,inactive,inactive,inactive
c1ccc2c(c1)CN(CC1CCOCC1)CC1(CCN(Cc3c[nH]c4cnccc34)CC1)O2,7%,21%,-3%,99% (active),inactive,inactive,inactive,inactive
CCN(CC)CCOc1ccc(NC(=O)c2oc3ccccc3c2C=Cc2ccccc2)cc1,54% (active),51% (active),-2%,98% (active),inactive,inactive,inactive,inactive
COc1ccccc1-n1c(SCC(=O)Nc2ccccc2F)nc2cccnc21,88% (active),-21%,0%,96% (active),inactive,inactive,inactive,inactive
CC(C)(C)CC(C)(C)c1ccc(O)c(C(=O)Nc2ccc([N+](=O)[O-])cc2)c1,99% (active),80% (active),5%,97% (active),inactive,inactive,inactive,inactive
